Source: PubChem BioAssay
MLL AF4-AF9 inh – inhibitors of AF4 peptide binding to AF9, primary screen, biochemical, AlphaScreen, biotin-AF4 peptide, FLAG-AF9, single point; inhibition, % at 10 µM; actives 0.47% (n = 350,000); Protein AF-9 (Homo sapiens), P42568; AID 651704, 2012;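 active = every replicate reaching a set inhibition limit, whatever the replicate mean, cut at about 25% in these data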;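 also: 0% = plate neutral control median and 100% = total signal loss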
FGF22 binding – binders of human FGF22 protein, primary screen, FGF22 synaptogenesis inhibitor project, biophysical, thermal shift, single point. recombinant FGF22 thermal shift, SYPRO orange fluorescence; percent of sucrose octasulfate shift, DMSO zero. activity (Tm shift, normalised), % at 9.99 µM. actives 1.5% (n = 340,000);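 active = mean Tm shift, scaled 0 neutral to 100 positive control, at about 1.3% or above, every replicate too, limit read from the data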
RAD52 inh – RAD52 DNA annealing inhibitors, primary screen, biochemical, FRET, single point, set 2 | inhibition, % at 18.7 µM | recombinant RAD52 DNA annealing, FRET fluorescence | actives 0.46% (n = 360,000) | DNA repair protein RAD52 homolog (Homo sapiens), P43351;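 active = every replicate showing at least 50% inhibition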
ERAP1 inh – human ERAP1 aminopeptidase inhibitors, primary screen, biochemical, single point, plate reader; Endoplasmic reticulum aminopeptidase 1 (Homo sapiens), Q9NZ08; recombinant ERAP1, Leu-AMC fluorescence, 60 min; inhibition, % at 10.7 µM; actives 0.15% (n = 340,000);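 active = mean replicate inhibition of at least 30%, or all replicates individually reaching that 30% level; inactive = mean below 30% and not every replicate reaching it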;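 also: 0% = neutral control wells and 100% = L-leucinethiol positive control wells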
DENV2 CPE rescue – inhibitors of DENV2 cytopathic effect, primary screen, cell-based, plate reader, single concentration; CPE inhibition, % at 9.99 µM; actives 1.7% (n = 350,000); DENV2-infected cells, cytopathic effect rescue; AID 651640, 2012; in the data active = CPE inhibition above about 20%, passing the limit was not always enough; tested in BHK-21 cells;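 also: 0% = median of neutral control wells and 100% = median of positive control wells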
Numbers without * were called inactive; x = no result given; ! = a repeat was not active. Only some compounds are listed: those with a hit (about 4% of all), similar ones and a draw of the others.

SMILES	MLL AF4-AF9 inh	FGF22 binding	RAD52 inh	ERAP1 inh	DENV2 CPE rescue
C[C@H]1CN([C@@H](C)CO)C(=O)Cc2cc(NS(=O)(=O)c3ccc(F)cc3)ccc2O[C@@H]1CN(C)C(=O)Nc1ccccc1	-2	0	-6	1	62*
CCC(=O)N1CC2(C1)CN(CC1CCOCC1)[C@@H](CO)c1c2c2ccc(OC)cc2n1C	-1	0	-157	-4	-8
CN(c1cccnc1)c1ccc(NC(=O)Cc2cn(Cc3ccccc3)c3ccccc23)cc1Br	x	0	-62	-4	2
COc1cc(CCCN2C(=S)NC[C@@H]2c2ccccc2)cc(OC)c1OC	-8	-1	1	x	25*
O=C(N/N=C/c1cccn1-c1ccc([N+](=O)[O-])cc1)c1cccnc1	0	0	-7	7	116*
CCOc1ccc(/C=N/n2nnnc2N)cc1OCC	1	0	-4	2	27*
CSc1nnc(-c2cc[n+](C)cc2)n1CCO	0	0	-10	102*	0
O=C(Cc1ccncc1)NCC[C@H]1CC[C@@H](NC(=O)C2CC2)[C@@H](CO)O1	1	0	-50	1	1
COC(=O)c1c(C)[nH]c(C(=O)CC#N)c1C	2	43*	-82	0	5
O=C(c1ccccn1)N1CC(=O)N2[C@H](CO)[C@@H](c3ccc(C#Cc4ccccc4)cc3)[C@@H]2C1	0	x	-10	1	52*
O=C(N/C(=C/c1cccnc1)C(=O)N1CCOCC1)c1ccccc1	-2	43*	-6	-5	-2
COc1cccc(-c2ccc3c(c2)[C@@H]2[C@@H](CCN2C(=O)C2CC2)[C@@H](CO)N3)c1	8	x	-56	3	-4
Clc1ccc(-c2[nH]ncc2N=Nc2ccccc2)cc1	4	0	-3	2	-1
Cc1nnc(NC(=O)c2ccc(F)c(S(=O)(=O)N3CCOCC3)c2)s1	4	43*	-26	1	3
C/C(=N\N1CCN(C)CC1)c1ccc(Cl)c(Cl)c1	0	43	-1	4	0
COc1ccc2c3c([nH]c2c1)[C@H](CO)N(CC1CC1)CC31CCN(C(=O)c2ccccc2F)CC1	-2	-1	-36	-15	8
COC(=O)C1=C(O)/C(=C\c2cc(C)n(-c3ccccc3F)c2C)N=C1C	2	0	-93	4	-6
O=C(C[C@@H]1CC[C@@H]2[C@H](COC[C@@H](O)CN2CC2CCCC2)O1)NCc1ccc(Cl)cc1	-1	x	-7	-2	5
O=C(C[C@H]1CC[C@@H]2[C@H](COC[C@@H](O)CN2CC2CCCC2)O1)NCc1ccc(Cl)cc1	-4	x	-3	-3	-5
COc1ccc(/C=C(\NC(=O)c2ccccc2)C(=O)OCC2CCCN3CCCCC23)cc1OC (centres undefined)	-1	44*	9	-3	-6
CCOC(=O)C1=CCN(S(=O)(=O)c2ccc(Cl)cc2)C1c1cccc(Cl)c1 (centres undefined)	-3	0	-10	-1	-1
O=C(CC(F)(F)F)N1C[C@@H]2[C@H](c3ccccc31)[C@@H](CO)N2Cc1cccnc1	-3	0	-35	-1	14
Cc1cc(NC(=O)COC(=O)[C@@H](NS(=O)(=O)c2ccccc2)C(C)C)no1	-1	43*	-7	-2	12
COc1cc(Nc2ccn3nccc3n2)cc(OC)c1OC	1	0	-3	-2	23*
C/C=C/c1ccc([C@H]2[C@@H](CO)N[C@@H]2CNC(=O)C2CCC2)cc1	0	x	-16	-1	34*
SMILES	MLL AF4-AF9 inh	FGF22 binding	RAD52 inh	ERAP1 inh	DENV2 CPE rescue
COc1ccc(S(=O)(=O)Nc2ccc3c(c2)C(=O)N([C@@H](C)CO)C[C@@H](C)[C@H](CN(C)S(=O)(=O)c2ccc(OC)cc2)OCCCC[C@H](C)O3)cc1	x	0	x	x	x
Cc1ccc(NC(=O)c2ccco2)c([N+](=O)[O-])c1	5	43*	-5	-2	5
O=C(CSc1n[nH]c(-c2ccccc2)n1)NCc1cccc(C(=O)O)c1	-3	43*	-6	2	0
Nc1c(C(=O)NCc2cccs2)nnn1CC(=O)Nc1cccc(Cl)c1	-1	43*	-22	-3	-2
Oc1[nH]c2ccc(Br)cc2c1N=Nc1ccc(C(F)(F)F)cn1	6	44*	-37	0	3
C/C=C/c1ccc([C@@H]2[C@@H](CO)N(C(C)=O)[C@@H]2CNC(=O)CC2CC2)cc1	6	0	-37	-2	86*
CC(=O)N1CCCCN2[C@H](CO)[C@H](c3ccc(C#Cc4ccccc4F)cc3)[C@@H]2C1	-2	-1	-10	0	12
CCc1ccc([C@@H]2CC=C(C(=O)O)[C@H](c3ccc(C(C)(C)C)cc3)N2S(=O)(=O)c2ccc(C)cc2)cc1	0	41	-10	5	48*
Cc1ccc(S(=O)(=O)N(C)C[C@@H]2Oc3ccc(NC(=O)Nc4ccc(C(F)(F)F)cc4)cc3CC(=O)N([C@@H](C)CO)C[C@H]2C)cc1	-1	0	15	-3	28*
COc1ccc(C#Cc2ccc3c(c2)[C@]2(C(=O)N3)[C@H](c3ccc(OCCO)cc3)N3[C@H](c4ccccc4)[C@H](c4ccccc4)OC(=O)[C@H]3[C@@H]2C(=O)N2CCCCCCC2)cc1	-9	0	-390	1	3
C[N+]1(CC2COC3(CCCCC3)O2)CCCCC1 (centres undefined)	-3	41	4	54*	6
CN(C)CC(=O)N1C[C@@H]2N[C@H](C1)C2c1ccc(/C=C/c2ccccc2)cc1 (some centres undefined)	x	0	x	x	17
Cc1ccc(-c2ccc([C@H]3[C@H](CO)N4C(=O)CN(C(=O)c5ccc(F)cc5)C[C@@H]34)cc2)cc1	1	1	8	4	-6
CC(C)OC(=O)CC1C(=O)NCCN1C(=S)NC(=O)c1ccccc1Cl (centres undefined)	-1	44*	-2	-2	4
O=C(Nc1ccc(C(F)(F)F)cc1)N[C@H]1CC[C@H](CCn2cc(C3(O)CCCC3)nn2)O[C@H]1CO	3	1	2	2	-1
O=C(c1cccc(F)c1)N1C[C@H]2[C@@H](c3ccccc31)[C@H](CO)N2C(=O)C1CCCCC1	-2	x	-18	-3	14
Cc1ccc(S(=O)(=O)N2[C@@H](c3ccc(Br)cc3)C(C(=O)O)=CC[C@H]2c2ccc(C(C)C)cc2)cc1	-3	0	-6	x	23*
